Z-score data for 40 compounds are collected here from PubChem BioAssay.

Activity calls are given as the source filed them.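 Rule for the calls: active = z-score of at least 1.8 in each of two replicates, scored against plate mean and spread of sample wells; inactive = the rest.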

A short description of this assay: viability rescue of complex I mutant cybrids, primary screen, cell-based, galactose medium, ATP luminescence (AID 1645843).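 Note: positive z means more ATP and so rescue of galactose-driven cybrid death.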 To be noted: complex I mutant cybrid cells, 72 h, stronger effect = higher value.
Take `CCCC1CCCN1Cc1ccccc1OC1(C(=O)O)CCCC1` (stereo not given): the z-score was -0.265 (inactive).

In the case of `COc1ccc(CC(=O)NCc2cccc(SC)c2)cc1`, the z-score is 0.19 (inactive).

With `CC(C)(C)c1cn(CC2CCCN(C(=O)c3cn4cccnc4n3)C2)nn1` (stereo not given), the z-score is 0.425 (inactive).

On to `CCCCn1nnnc1NC(=O)N1C2CCCCC1CCC2`, for which the z-score was 0.915 (inactive).

With `C=C1C2(C(=O)N3CCCC(COC)C3)CCC(C2)C1(C)C` (stereo not given), the z-score was -0.525 (inactive).

Consider `Cc1ccc(C(=O)NCC2CCCN(C(=O)C3CC3)C2)cn1` (stereo not given), for which the z-score was -0.52 (inactive).

For `Cc1cccc2c(C(=O)N3CCN(C)C(=O)C3C)cc(-c3cnc(N)nc3)nc12` (stereo not given), the z-score is 2.6 (inactive).

For the compound `CN(C)C(=O)c1cccnc1-c1ccc2ncccc2c1`, the z-score was -0.545 (inactive).

Turning to `CC(C)c1nc(Cn2cnc3ccsc3c2=O)cs1`, the z-score is -0.55 (inactive).

Consider `O=c1c2cccc(F)c2ncn1CCC1CCCCN1C1CCCC1` (stereo not given), for which the z-score was -0.825 (inactive).

Regarding `CC1(C)CC(CC(=O)N2CCC(n3cc(C(C)(C)O)nn3)CC2)CC(C)(C)N1`, the z-score is -0.57 (inactive).

For the compound `COc1ccccc1-c1noc(CN2CCOC2=O)n1`, the z-score was 1.68 (inactive).

Turning to `COc1cccc(-n2cc(-c3ccnc(N(C)Cc4cccnc4)n3)cn2)c1`, the z-score is 0.62 (inactive).

Turning to `c1ccc(-c2nccn2Cc2nc(-c3ccccn3)no2)cc1`, the z-score is 1.27 (inactive).

Take `COC(=O)c1ccccc1C(=O)N1CCNC(=O)C1Cc1ccccc1` (stereo not given): the z-score is -0.485 (inactive).

As to `CC(CCN1CCC(n2cc(CCO)nn2)CC1)CC(C)(C)C` (stereo not given), the z-score is -0.485 (inactive).

`CCCc1cn(C2CCN(C(=O)C(C)N3CCCC3)CC2)nn1` (stereo not given): the z-score was -0.35 (inactive).

Take `Cc1ccc(C(=O)N2CCNC(=O)C2Cc2ccccc2)cc1F` (stereo not given): the z-score is -0.505 (inactive).

For `Cc1cnc(CN(C)Cc2ccc(-c3nc(C(F)(F)F)c(C)c(=O)[nH]3)cc2)[nH]1`, the z-score was -0.58 (inactive).

For `COc1ccc(F)c(-c2cnc(C)[nH]2)c1`, the z-score was -0.545 (inactive).

Consider `CCN1CCC(N2CCCC(CN3CCCC3)C2)CC1` (stereo not given), for which the z-score is -0.48 (inactive).

For the compound `COc1cc(-c2cccc(C)c2C)nc(N)n1`, the z-score was -0.335 (inactive).

As for `Cc1nc(NC(=O)N2CCCC(c3nc4ccccc4[nH]3)C2)nn1C` (stereo not given), the z-score is 0.195 (inactive).

For the compound `Cc1cc(C)c(C(=O)N2CCCCC2CCN2CCCC2=O)cc1C` (stereo not given), the z-score is -0.46 (inactive).

As for `Cc1ccccc1-c1cccc(N2CCC(N3CCN(C)C(C)C3)CC2)c1` (stereo not given), the z-score was 1.36 (inactive).

For the compound `Cc1c(C(F)(F)F)nc(-c2ccc(CN(C)C)cc2)[nH]c1=O`, the z-score was -0.555 (inactive).

Take `COc1ccc(N2CCN(C(=O)Nc3nc(C)ns3)CC2(C)C)cc1`: the z-score is -0.445 (inactive).

Take `CCCCC1C(=O)N(C)CCN1C(=O)Nc1nnc(C(C)(C)C)s1` (stereo not given): the z-score was -0.33 (inactive).

As for `CCCC(NC(=O)c1cc(C)oc1C)c1ccccc1` (stereo not given), the z-score was -0.63 (inactive).

Turning to `Cc1cc(C)c(CNC(C)CCCC(C)(C)O)c(C)c1CO` (stereo not given), the z-score was 0.19 (inactive).

Regarding `Cc1cc(C(=O)N2CCCC(C)C2)c2ccc(C)c(C)c2n1` (stereo not given), the z-score is -0.505 (inactive).

Take `Cc1ccccc1-c1cccc(C(=O)c2nccn2C)c1`: the z-score was -0.54 (inactive).

Regarding `CCCCC(CO)NC(C)CCc1ccc(OC)cc1` (stereo not given), the z-score is -0.47 (inactive).

`CC(O)c1cn(CC2CCN(C(=O)CC3CCCCCC3)CC2)nn1` (stereo not given): the z-score was -0.54 (inactive).

Consider `O=C1CC(C(=O)N2CCc3sccc3C2)c2cc(F)ccc2N1` (stereo not given), for which the z-score was 4.16 (active).

Consider `CC(=O)c1c(C)cc(C)c(CNC(C)CCCC(C)(C)O)c1C` (stereo not given), for which the z-score was -0.52 (inactive).

As for `FC(F)(F)c1cccc(Cc2noc(CCCN3CCCCC3)n2)c1`, the z-score is 0.61 (inactive).

With `COc1cccc(-n2cc(-c3ccnc(N4CCCN(C(C)=O)CC4)n3)cn2)c1`, the z-score was -1.14 (inactive).

With `Cn1ncc(NC(=O)CCc2cn3ccccc3n2)n1`, the z-score was 0.67 (inactive).

Regarding `Cc1sc2ccccc2c1-c1ccn(CC(=O)Nc2ccnn2C(C)C)n1`, the z-score is -0.855 (inactive).
